# From the supplement of paper PMC12819154, “High-throughput peptide-centric local stability assay extends protein–ligand identification to membrane proteins, tissues and bacteria” (Nature Structural & Molecular Biology, 2025)
# Columns and labels:
# [1] = molecular target: UniProt O54950; assay: log2 fold change of pooled soluble protein (PISA), ligand vs vehicle (log2 ratio); higher = more thermally stabilized; settings: ligand concentration: 20 uM; assay format: PISA pool 52.9/55.5/58.6 C
# [2] = molecular target: UniProt P31938; assay: as above; settings: ligand concentration: 20 uM; assay format: PISA pool 52.9/55.5/58.6 C
# [3] = molecular target: UniProt P41241; assay: as above; settings: ligand concentration: 20 uM; assay format: PISA pool 52.9/55.5/58.6 C
# [4] = molecular target: UniProt Q3UHJ0; assay: as above; settings: ligand concentration: 20 uM; assay format: PISA pool 52.9/55.5/58.6 C
# [5] = molecular target: T1, UniProt Q5F2E8; assay: as above; settings: ligand concentration: 20 uM; assay format: PISA pool 52.9/55.5/58.6 C
# T1 sequence (whole entry): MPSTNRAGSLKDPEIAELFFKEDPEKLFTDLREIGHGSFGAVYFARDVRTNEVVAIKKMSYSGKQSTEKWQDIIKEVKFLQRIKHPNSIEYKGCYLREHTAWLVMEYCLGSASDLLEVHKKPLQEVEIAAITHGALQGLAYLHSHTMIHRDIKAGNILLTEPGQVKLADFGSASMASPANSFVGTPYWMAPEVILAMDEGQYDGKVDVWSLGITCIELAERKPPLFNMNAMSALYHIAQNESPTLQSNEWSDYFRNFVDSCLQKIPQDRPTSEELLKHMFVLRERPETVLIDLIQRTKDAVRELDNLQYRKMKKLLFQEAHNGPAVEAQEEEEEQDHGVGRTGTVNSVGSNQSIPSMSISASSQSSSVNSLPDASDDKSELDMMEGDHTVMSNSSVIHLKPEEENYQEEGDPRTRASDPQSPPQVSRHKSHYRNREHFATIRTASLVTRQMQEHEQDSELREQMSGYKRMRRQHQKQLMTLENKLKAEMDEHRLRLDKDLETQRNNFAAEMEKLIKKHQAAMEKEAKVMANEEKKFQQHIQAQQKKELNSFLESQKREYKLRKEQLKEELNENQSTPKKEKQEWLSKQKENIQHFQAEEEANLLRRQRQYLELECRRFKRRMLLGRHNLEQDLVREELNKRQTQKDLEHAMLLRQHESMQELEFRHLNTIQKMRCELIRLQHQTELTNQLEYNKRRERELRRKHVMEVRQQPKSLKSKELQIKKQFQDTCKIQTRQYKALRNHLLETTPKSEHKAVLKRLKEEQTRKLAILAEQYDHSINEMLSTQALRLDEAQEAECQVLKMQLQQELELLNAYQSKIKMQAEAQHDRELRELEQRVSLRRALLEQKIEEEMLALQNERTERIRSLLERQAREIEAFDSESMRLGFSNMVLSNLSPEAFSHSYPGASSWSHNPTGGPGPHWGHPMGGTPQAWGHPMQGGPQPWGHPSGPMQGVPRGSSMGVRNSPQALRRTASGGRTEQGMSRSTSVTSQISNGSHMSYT
# [6] = molecular target: UniProt Q63932; assay: as above; settings: ligand concentration: 20 uM; assay format: PISA pool 52.9/55.5/58.6 C
# [7] = molecular target: T2, UniProt Q64464; assay: as above; settings: ligand concentration: 20 uM; assay format: PISA pool 52.9/55.5/58.6 C
# T2 sequence (whole entry): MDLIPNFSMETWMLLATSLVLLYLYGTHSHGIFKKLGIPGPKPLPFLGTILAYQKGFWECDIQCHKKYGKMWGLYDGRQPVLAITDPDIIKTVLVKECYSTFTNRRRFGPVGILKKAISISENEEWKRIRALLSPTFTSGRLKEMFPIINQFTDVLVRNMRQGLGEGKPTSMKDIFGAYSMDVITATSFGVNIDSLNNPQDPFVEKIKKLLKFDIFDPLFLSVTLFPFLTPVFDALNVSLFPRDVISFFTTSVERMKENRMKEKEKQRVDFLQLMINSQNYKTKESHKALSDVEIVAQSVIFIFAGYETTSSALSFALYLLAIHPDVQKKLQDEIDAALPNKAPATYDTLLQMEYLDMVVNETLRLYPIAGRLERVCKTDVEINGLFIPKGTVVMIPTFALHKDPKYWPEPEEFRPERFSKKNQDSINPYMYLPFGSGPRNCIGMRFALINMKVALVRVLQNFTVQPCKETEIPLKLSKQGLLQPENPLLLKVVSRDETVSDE
# [8] = molecular target: T3, UniProt Q6PIU9; assay: as above; settings: ligand concentration: 20 uM; assay format: PISA pool 52.9/55.5/58.6 C
# T3 sequence (whole entry): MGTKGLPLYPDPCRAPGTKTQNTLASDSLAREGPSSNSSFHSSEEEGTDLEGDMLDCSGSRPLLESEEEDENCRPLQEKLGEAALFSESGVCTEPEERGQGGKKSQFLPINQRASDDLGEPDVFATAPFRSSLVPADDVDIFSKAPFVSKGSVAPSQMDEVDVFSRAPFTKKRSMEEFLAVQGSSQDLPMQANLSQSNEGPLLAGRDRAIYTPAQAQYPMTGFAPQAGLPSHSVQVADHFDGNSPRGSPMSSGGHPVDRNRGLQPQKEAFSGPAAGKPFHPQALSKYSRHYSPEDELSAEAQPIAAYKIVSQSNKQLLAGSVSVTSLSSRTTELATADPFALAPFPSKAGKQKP
# [9] = molecular target: UniProt Q8BRK8; assay: as above; settings: ligand concentration: 20 uM; assay format: PISA pool 52.9/55.5/58.6 C
# [10] = molecular target: UniProt Q8BTW9; assay: as above; settings: ligand concentration: 20 uM; assay format: PISA pool 52.9/55.5/58.6 C
# [11] = molecular target: T4, UniProt Q8BYY4; assay: as above; settings: ligand concentration: 20 uM; assay format: PISA pool 52.9/55.5/58.6 C
# T4 sequence (whole entry): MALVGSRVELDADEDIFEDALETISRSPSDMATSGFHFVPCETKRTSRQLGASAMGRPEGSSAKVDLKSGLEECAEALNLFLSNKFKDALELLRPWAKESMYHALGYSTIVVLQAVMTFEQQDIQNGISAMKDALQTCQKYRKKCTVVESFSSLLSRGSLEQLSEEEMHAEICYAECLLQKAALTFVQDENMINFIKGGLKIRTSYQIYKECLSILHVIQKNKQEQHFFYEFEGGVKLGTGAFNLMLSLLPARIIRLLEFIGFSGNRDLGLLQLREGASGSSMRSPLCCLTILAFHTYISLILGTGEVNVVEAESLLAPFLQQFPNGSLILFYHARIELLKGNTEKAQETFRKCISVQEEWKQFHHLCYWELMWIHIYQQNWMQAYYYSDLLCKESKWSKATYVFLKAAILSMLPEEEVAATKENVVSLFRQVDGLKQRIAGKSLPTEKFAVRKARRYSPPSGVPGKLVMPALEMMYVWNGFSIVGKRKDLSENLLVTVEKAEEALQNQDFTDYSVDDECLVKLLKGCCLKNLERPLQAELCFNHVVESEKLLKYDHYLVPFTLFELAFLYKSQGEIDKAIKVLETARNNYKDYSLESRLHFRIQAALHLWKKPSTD
# [12] = molecular target: UniProt Q9EQ20; assay: as above; settings: ligand concentration: 20 uM; assay format: PISA pool 52.9/55.5/58.6 C
# [13] = molecular target: T5, UniProt Q9JI10; assay: as above; settings: ligand concentration: 20 uM; assay format: PISA pool 52.9/55.5/58.6 C
# T5 sequence (whole entry): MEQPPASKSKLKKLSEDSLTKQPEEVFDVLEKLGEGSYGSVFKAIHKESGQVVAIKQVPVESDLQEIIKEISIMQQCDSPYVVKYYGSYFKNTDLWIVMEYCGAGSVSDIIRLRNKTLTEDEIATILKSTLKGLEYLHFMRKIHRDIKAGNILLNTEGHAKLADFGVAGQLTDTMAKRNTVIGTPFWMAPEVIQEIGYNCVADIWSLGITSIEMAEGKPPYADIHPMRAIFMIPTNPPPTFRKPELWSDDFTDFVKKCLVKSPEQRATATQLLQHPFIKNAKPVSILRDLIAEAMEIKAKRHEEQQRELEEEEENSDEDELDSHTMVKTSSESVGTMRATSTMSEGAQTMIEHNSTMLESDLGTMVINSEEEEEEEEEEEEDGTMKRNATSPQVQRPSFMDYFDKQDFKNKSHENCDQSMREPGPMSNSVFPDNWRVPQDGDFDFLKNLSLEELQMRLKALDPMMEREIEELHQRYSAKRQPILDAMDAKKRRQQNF
# [14] = molecular target: T6, UniProt Q9R092; assay: as above; settings: ligand concentration: 20 uM; assay format: PISA pool 52.9/55.5/58.6 C
# T6 sequence (whole entry): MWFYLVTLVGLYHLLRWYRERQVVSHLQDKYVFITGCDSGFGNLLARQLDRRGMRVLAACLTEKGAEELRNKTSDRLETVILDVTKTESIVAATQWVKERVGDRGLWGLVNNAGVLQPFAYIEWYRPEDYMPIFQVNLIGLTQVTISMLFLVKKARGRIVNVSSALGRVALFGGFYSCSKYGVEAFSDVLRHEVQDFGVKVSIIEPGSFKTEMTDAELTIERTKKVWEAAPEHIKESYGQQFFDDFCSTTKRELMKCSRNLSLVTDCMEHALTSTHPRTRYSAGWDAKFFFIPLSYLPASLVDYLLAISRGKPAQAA
# [15] = molecular target: T7, UniProt Q9R257; assay: as above; settings: ligand concentration: 20 uM; assay format: PISA pool 52.9/55.5/58.6 C
# T7 sequence (whole entry): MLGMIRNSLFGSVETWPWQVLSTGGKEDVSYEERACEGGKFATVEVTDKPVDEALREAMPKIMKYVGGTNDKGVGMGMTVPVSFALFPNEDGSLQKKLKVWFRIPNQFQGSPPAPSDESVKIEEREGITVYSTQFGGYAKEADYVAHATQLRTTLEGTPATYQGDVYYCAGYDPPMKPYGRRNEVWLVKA
# [16] = molecular target: T8, UniProt P0AEX5; assay: log2 fold change of tryptic peptide abundance, ligand vs vehicle (limited proteolysis) (log2 ratio); higher = more trypsin-susceptible (destabilized); settings: peptide sequence: EAVMDSVVR; peptide start residue: 177; ligand concentration: 5 mM; sample: E. coli desalted lysate; replicate design: treated before aliquoting
# T8 sequence (whole entry): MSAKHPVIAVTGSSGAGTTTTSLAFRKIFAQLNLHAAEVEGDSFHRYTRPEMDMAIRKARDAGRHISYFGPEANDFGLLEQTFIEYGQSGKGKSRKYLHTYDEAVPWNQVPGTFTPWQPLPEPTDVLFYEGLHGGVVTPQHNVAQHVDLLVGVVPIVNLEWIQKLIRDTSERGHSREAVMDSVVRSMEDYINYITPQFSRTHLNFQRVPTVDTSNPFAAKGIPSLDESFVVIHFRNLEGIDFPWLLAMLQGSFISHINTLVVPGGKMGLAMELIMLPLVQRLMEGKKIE
# Experimental: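 HT-PELSA: desalted E. coli K-12 BW25113 lysate (with 12 mM MgCl2) incubated with 5 mM ATP (pH 7) or water for 30 min at 25 C, then a 4 min trypsin pulse at 22 C. Peptides were quantified by DIA-MS (4 replicates). Value is the peptide log2 fold change (treated/control); negative = stabilized. Scale: negative = ligand-stabilized region.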
# 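Wherever log2 fold change of tryptic peptide abundance, ligand vs vehicle (limited proteolysis) is given: lysate desalted by size exclusion to strip endogenous ATP, peptide intensities built from DIA-NN precursor signals, and peptides missing any value discarded before comparison.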
# Sequence of UniProt Q8BRK8 (Q8BRK8 whole entry): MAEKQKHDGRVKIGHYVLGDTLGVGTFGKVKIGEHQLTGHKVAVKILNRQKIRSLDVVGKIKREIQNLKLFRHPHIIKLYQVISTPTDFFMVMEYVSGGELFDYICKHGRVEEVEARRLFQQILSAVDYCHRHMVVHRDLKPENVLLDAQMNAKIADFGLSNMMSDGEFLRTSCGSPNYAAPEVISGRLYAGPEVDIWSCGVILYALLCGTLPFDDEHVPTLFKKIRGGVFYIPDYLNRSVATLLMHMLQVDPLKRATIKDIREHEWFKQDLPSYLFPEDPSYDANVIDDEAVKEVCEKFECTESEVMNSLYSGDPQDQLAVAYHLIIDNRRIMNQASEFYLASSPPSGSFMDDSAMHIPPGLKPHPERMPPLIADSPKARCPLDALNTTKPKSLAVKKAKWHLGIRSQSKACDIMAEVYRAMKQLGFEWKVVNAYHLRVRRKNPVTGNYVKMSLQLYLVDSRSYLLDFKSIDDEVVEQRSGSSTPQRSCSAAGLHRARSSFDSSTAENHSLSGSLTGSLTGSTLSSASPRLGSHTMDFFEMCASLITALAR
# Sequence of UniProt Q3UHJ0 (Q3UHJ0 whole entry, looked up): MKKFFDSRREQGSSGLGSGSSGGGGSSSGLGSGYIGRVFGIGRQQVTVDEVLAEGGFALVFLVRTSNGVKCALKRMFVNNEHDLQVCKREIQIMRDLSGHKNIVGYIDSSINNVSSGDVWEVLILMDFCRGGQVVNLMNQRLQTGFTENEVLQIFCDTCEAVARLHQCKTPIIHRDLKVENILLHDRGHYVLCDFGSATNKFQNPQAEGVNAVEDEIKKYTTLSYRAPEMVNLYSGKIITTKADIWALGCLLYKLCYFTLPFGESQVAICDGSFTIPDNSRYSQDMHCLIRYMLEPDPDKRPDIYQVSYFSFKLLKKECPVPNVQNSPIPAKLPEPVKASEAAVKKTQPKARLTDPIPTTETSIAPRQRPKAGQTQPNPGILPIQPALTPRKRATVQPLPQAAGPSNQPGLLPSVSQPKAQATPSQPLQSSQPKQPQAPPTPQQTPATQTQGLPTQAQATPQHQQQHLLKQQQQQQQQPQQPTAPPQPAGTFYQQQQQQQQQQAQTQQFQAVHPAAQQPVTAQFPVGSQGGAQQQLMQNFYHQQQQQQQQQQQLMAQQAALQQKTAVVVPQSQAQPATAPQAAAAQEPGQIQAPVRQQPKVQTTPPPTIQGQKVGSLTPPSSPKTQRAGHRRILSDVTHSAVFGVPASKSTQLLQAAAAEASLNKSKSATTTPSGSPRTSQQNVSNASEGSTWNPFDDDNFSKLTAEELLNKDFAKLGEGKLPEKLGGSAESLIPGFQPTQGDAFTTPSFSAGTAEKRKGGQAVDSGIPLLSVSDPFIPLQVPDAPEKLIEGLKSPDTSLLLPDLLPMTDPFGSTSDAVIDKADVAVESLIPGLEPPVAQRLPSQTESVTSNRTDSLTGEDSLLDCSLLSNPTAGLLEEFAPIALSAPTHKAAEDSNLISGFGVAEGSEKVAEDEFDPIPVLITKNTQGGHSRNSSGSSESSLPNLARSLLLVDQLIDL
# Sequence of UniProt P31938 (P31938 whole entry): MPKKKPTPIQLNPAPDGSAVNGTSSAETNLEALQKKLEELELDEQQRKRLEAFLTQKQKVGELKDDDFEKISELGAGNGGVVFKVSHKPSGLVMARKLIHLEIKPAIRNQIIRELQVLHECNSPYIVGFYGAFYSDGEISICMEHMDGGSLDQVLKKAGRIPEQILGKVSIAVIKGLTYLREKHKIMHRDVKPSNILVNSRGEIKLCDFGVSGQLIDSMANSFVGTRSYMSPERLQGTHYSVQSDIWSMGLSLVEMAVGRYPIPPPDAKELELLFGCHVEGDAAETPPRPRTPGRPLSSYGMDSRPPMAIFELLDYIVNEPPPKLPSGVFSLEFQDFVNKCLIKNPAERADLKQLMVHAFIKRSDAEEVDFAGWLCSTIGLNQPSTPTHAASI
# Sequence of UniProt O54950 (O54950 whole entry): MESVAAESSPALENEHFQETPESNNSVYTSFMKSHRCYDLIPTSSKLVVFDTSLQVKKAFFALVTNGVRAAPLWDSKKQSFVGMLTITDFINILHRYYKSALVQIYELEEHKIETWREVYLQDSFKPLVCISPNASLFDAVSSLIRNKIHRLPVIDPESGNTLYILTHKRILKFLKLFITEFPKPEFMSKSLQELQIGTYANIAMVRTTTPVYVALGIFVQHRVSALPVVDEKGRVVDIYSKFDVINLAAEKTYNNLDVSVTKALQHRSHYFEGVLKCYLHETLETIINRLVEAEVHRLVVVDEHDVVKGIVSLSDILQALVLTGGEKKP
# Sequence of UniProt Q63932 (Q63932 whole entry): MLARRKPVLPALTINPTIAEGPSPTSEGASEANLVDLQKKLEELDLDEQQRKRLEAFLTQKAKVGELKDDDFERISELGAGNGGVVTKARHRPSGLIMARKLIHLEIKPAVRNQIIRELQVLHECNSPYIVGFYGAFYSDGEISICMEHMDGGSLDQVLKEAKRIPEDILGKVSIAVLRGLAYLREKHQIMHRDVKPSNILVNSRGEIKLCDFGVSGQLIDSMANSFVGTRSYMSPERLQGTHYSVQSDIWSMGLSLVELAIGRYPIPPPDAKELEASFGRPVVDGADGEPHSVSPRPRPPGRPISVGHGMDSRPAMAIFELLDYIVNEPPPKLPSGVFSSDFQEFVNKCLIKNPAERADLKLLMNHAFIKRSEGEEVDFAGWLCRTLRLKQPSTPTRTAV
# Sequence of UniProt Q8BTW9 (Q8BTW9 whole entry): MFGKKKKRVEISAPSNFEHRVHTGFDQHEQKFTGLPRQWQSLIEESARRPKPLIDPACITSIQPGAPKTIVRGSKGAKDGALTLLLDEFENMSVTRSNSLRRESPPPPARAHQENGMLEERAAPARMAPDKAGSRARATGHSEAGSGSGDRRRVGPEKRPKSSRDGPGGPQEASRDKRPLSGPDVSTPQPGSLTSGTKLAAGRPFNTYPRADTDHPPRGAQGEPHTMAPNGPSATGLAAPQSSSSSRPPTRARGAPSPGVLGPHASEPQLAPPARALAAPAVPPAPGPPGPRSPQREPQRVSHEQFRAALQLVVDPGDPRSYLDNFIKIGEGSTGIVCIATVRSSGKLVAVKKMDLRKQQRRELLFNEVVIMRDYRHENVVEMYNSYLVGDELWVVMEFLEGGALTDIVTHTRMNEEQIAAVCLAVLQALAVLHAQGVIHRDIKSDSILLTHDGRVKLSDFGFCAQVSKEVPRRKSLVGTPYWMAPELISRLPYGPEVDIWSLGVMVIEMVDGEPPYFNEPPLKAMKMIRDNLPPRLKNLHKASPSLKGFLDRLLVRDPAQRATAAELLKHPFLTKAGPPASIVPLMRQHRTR
# Sequence of UniProt Q9EQ20 (Q9EQ20 whole entry): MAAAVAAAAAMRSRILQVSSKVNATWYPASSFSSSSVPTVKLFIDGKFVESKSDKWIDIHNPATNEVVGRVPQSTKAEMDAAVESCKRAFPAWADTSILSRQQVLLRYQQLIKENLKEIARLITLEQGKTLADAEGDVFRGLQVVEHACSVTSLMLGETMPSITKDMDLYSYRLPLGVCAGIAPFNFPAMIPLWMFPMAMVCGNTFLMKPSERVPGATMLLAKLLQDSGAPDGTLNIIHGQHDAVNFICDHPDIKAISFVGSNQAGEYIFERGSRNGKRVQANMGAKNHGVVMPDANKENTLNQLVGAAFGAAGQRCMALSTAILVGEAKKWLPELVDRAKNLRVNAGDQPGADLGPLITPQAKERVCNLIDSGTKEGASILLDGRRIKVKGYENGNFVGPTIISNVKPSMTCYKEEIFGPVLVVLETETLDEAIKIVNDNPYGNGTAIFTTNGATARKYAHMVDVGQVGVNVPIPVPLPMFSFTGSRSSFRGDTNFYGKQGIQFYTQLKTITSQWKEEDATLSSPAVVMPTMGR
# Sequence of UniProt P41241 (P41241 whole entry): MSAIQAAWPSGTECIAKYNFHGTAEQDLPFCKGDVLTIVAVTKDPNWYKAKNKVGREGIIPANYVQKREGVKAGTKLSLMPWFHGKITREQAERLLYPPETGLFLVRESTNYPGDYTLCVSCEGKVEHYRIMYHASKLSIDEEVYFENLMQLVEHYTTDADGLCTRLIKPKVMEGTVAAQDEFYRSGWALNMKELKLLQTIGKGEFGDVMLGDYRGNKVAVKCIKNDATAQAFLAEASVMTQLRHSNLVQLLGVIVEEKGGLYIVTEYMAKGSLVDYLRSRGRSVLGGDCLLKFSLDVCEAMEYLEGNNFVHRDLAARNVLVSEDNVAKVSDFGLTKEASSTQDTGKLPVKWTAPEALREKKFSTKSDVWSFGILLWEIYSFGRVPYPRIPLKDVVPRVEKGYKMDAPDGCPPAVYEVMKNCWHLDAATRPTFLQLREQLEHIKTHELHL
compound,measurement,setting,value
CN[C@@H]1C[C@H]2O[C@@](C)([C@@H]1OC)n1c3ccccc3c3c4c(c5c6ccccc6n2c5c31)C(=O)NC4 [staurosporine],log2 fold change of pooled soluble protein,[1],0.645
same,log2 fold change of pooled soluble protein,[2],2.14
same,log2 fold change of pooled soluble protein,[3],1.02
same,log2 fold change of pooled soluble protein,[4],1.91
same,log2 fold change of pooled soluble protein,[5],1.2
same,log2 fold change of pooled soluble protein,[6],2.18
same,log2 fold change of pooled soluble protein,[7],0.447
same,log2 fold change of pooled soluble protein,[8],0.619
same,log2 fold change of pooled soluble protein,[9],0.661
same,log2 fold change of pooled soluble protein,[10],1.36
same,log2 fold change of pooled soluble protein,[11],0.552
same,log2 fold change of pooled soluble protein,[12],0.615
same,log2 fold change of pooled soluble protein,[13],1.77
same,log2 fold change of pooled soluble protein,[14],0.855
same,log2 fold change of pooled soluble protein,[15],0.471
Nc1ncnc2c1ncn2[C@@H]1O[C@H](COP(=O)(O)OP(=O)(O)OP(=O)(O)O)[C@@H](O)[C@H]1O [adenosine 5'-triphosphate],log2 fold change,[16],0.659
